The source of these data is ChEMBL document CHEMBL4513216, “Probing the Open Global Health Chemical Diversity Library for Multistage-Active Starting Points for Next-Generation Antimalarials” (ACS Infect Dis, 2020).

Among all 65,000 compounds or so, about 2,100 (3.2%) showed an effect of 50% or more. The median lay at about -52%. Many of the other results were omitted from the sample, so strong results are more common in it than they were.

This assay has as its system Plasmodium falciparum. Kind of assay: Screen against P. falciparum Asexual Blood Stage (ABS), at 5uM. In kind it is functional, Dd2. The following applies: tested at 5 uM.
Regarding `CN1CCN(c2ccccc2CNC(=O)Cc2cccc(F)c2)CC1`, the INHIBITION is 77.4%.
As to `Cc1n[nH]c2c1C(c1cccnc1)SCC(=O)N2` (stereo not drawn), the INHIBITION was determined as -32.5%.
Take `COc1ccc(CCC(=O)NCCN2CCC(c3cccs3)CC2)cc1`: the INHIBITION was found to be 75.8%.
To `NCC1CCN(c2nc(C3CCCC3)nc3c2CCNCC3)C1` (stereo not drawn) belongs 93.5%; to `COC(=O)N1CC2(CCNCC2)c2cc(Cl)ccc21`, 13.1%; to `Cc1noc(C)c1CN1CCOCC12CCN(c1nccs1)CC2`, -91.6%.
To `c1ccc(CO[C@@H]2CC[C@H]3[C@H]2OCCN3Cc2ccsc2)nc1` belongs -80.3%.
Next, `Cc1ccccc1SC1CCN(C(=O)C2[C@H]3CNC[C@@H]23)CC1` (stereo partly drawn): 73.3%; `O=C(c1cc(F)cc(F)c1)N1C[C@H]2CNC[C@H]2C1`: 1.31%; `CC(NCCN1CCC(N(C)C)CC1)c1ccc(Cl)s1` (stereo not drawn): 75.4%.
Turning to `Cc1cc(C(F)(F)F)cc(=O)n1CCn1cc(Cl)cn1`, the INHIBITION is 18.5%.
Next, `O=C(c1ccnnc1)N1C[C@@H]2OCCN(CCN3CCCC3)[C@@H]2C1`: -53.7%; `CC(O)CN1CCC(CNCc2cccc(Br)c2)CC1` (stereo not drawn): 87.8%; `CCC(CC)CN1CCC2(CCCN(c3ncccn3)C2)C1` (stereo not drawn): 62.6%.
Next, `COCCN1CCO[C@H]2CN(Cc3cccc(C)n3)C[C@H]21`: -18.3%; `c1csc(CN2CC[C@H]3C[C@H](c4ccncn4)O[C@@H]3C2)c1`: -71.5%.
As for `O=C1CO[C@@H]2CNC[C@H]2N1CC1CC1`, the INHIBITION is recorded as -97.4%.
Consider `CO[C@@H]1CCN(S(=O)(=O)c2cccnc2)[C@@H]2CN(CC3CC3)C[C@@H]21`, for which the INHIBITION is given as -23.6%.
Next, `Cc1ccc([C@]2(O)CC[C@H]3CN(Cc4cc(C)c(O)c(C)c4)C[C@H]32)nc1`: 74.6%; `CCN(CC)CCN1CCO[C@H]2[C@@H](OCc3ccccn3)CC[C@@H]21`: -115%.
`Cc1nc(CN2CCCC(CCc3ccccc3C(F)(F)F)C2)no1` (stereo not drawn): the INHIBITION was found to be 45.9%.
To `CCOCC(O)CN1CCN(C(=O)Cc2ccc3c(c2)CCC3)CC1` (stereo not drawn) belongs 69.6%; to `COc1cccc(CC(=O)N2CCCSCC2CN2CCCC2)c1` (stereo not drawn), 54.7%.
On to `O=C1CSC(c2ccccc2)c2c(n(C3CCOCC3)[nH]c2=O)N1` (stereo not drawn), for which the INHIBITION worked out at -34.2%.
Next, `Cn1cc(CN2CC[C@]3(C[C@H](Oc4ccccn4)CO3)C2)cn1`: -20.3%; `COc1ncc(-c2cc(NC3CCCC3)nc3[nH]ccc23)c(OC)n1`: 74%; `CC(C)Oc1ncnc2c1CCN(Cc1ccc(F)cc1)CC2`: 70.8%.
Next, `Cc1c(F)cccc1S(=O)(=O)NC(C)(C)CN`: 80.9%; `Cc1ncc2c(c1CNC(=O)C1(C)CC1)CCNC2`: -29.6%; `Cc1ccc(N2CCO[C@H]3CN(Cc4cnn(C)c4)C[C@H]32)nn1`: 7.68%.
To `O=C(Cc1cccc(F)c1)N1CCN2C[C@H](Oc3cncnc3)C[C@H]2C1` belongs -93.1%.
For the molecule `COCCN(C)Cc1cc(Cl)ccc1OCC(O)CN1CCCCCC1` (stereo not drawn), the INHIBITION stood at 83.9%.
To `CCOC[C@@H]1CC[C@H]2[C@H](CCN2Cc2c(C)noc2C)O1` belongs -96.4%; to `CC(C)N1CCO[C@H]2CN(C(=O)c3ccncc3)C[C@H]21`, -69.9%.
As to `O=S(=O)(c1ccc(Cl)cc1)N1C[C@@H]2CCN[C@@H]2C1`, the INHIBITION is recorded as 82%.
Next, `Cc1cccc(CN2CC[C@@H]3[C@@H]2CCN3C(=O)c2ccno2)n1`: -100%.
To `Cc1nc(CO[C@H]2CN(Cc3ccccn3)[C@@H]3CCCO[C@H]23)cs1` belongs -44.2%.
To `c1cncc(CN2CCC3(COCCN(C4CCOCC4)C3)C2)c1` (stereo not drawn) belongs -42%; to `O=S(=O)(Cc1ccccc1Cl)NCCCN1CCCC1`, 79.2%.
Regarding `CNC(=O)C1CCC2(CCNCC2)C1` (stereo not drawn), the INHIBITION is reported as -92%.
For the molecule `Cc1c(NC(=O)NC2CN3CCC2CC3)cccc1C(=O)N1CCCC1` (stereo not drawn), the INHIBITION was -83.7%.
`Cn1nc(C2CC2)c2c1NC(=O)CC2c1cc(CN2CCCC2)cs1` (stereo not drawn): the INHIBITION is 81.9%.
To `Cc1cc(CN2CCN(C(=O)Cc3ccccc3F)CC2)on1` belongs -206%; to `COc1ccc(Cl)cc1CC(=O)N1CCN(CCO)CC1`, -118%.
To `CCCOc1ccccc1CN[C@@H]1CCC[C@H]1Cc1cc(C)no1` belongs 84.9%; to `CC(C)N(C)Cc1cncc2c1CCN(CC1CC1)C2`, -87.9%.
Next, `CCS(=O)(=O)N[C@@H]1CN(Cc2cc(C)on2)C[C@@H]2CCCO[C@@H]21`: -96%.
As to `Fc1cnc(N2CCN3C[C@H](Oc4cccnc4)C[C@H]3C2)nc1`, the INHIBITION was -61.4%.
Regarding `C/C(=C\c1ccco1)CN(C)C(C)Cc1ccccn1` (stereo not drawn), the INHIBITION is on record as -54.2%.
To `CC(C)N1CCC(Cn2cc(C(N)=O)cn2)CC1` belongs -7.48%.
Next, `CSc1ccc(CNC2CCN(CCc3ccncc3)CC2)cc1`: 93%; `CC(O)CN1CCC(CNCc2cccc(C(F)(F)F)c2)CC1` (stereo not drawn): 83.1%; `COc1ccc(Cl)cc1CC(=O)N1CCN(CC(C)(C)O)CC1`: -155%.
